Results published in PubChem BioAssay (Tox21).
Records with an inconclusive call do not appear. A call without a number means that no potency is given here. Activity calls are given as the source filed them. Unless noted, calls follow the shape of the dose curve; as a rule, active = well fitted curve in the direction sought with a large enough effect in the repeat runs; inconclusive = weak or mixed curves; inactive = no such curve, though single readings can be large; an effect the other way counts as inactive or inconclusive.

Assays:
[1] = qHTS assay to identify aromatase inhibitors - cell viability counter screen (AID 743084);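 also: cells stimulated with testosterone during compound exposure; nearly all actives have a fitted effect of over 55% in size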
[2] = molecular target: Aryl hydrocarbon receptor (Homo sapiens) (UniProt P35869); experiment: qHTS assay to identify small molecule that activate the aryl hydrocarbon receptor (AhR) signaling pathway (AID 743085); also: nearly all actives have a fitted effect of over 15% in size; also: potency is read from the fitted curve at half-maximal effect;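 as to activation: HG2L7.5c1 human HepG2 liver cells with stably integrated DRE-driven firefly reporter; series mostly up to about 70 µM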
Method in brief: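 A multiplexed format paired cell viability (CellTiter-Fluor fluorescence) with AhR-dependent luciferase output (ONE-Glo luminescence) in the same wells of HepG2 DRE-luc cells after 24 h compound exposure at 37C.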

[3] = qHTS assay to identify small molecule that activate the aryl hydrocarbon receptor (AhR) signaling pathway - cell viability counter screen (AID 743086);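 also: HepG2 liver cells carrying the AhR DRE luciferase reporter; series mostly up to about 70 µM; nearly all actives have a fitted effect of over 45% in size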
Method in brief: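 HepG2-AhR-luc (HG2L7.5c1) cells, 4000/well, were preincubated 5 h at 37C, exposed to compound in qHTS format for 24 hr at 37C, then given CellTiter-Fluor for 30 min; viability was read as fluorescence in the reporter wells.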

[4] = molecular target: Peroxisome proliferator-activated receptor gamma (Homo sapiens) (UniProt P37231); experiment: qHTS assay to identify small molecule agonists of the peroxisome proliferator-activated receptor gamma (PPARg) signaling pathway (AID 743094; active = well fitted activation curve with a large enough effect in the signal ratio in the repeat runs, not every such curve was filed as active; the % refers to the signal ratio; also: potency is read from the fitted curve at half-maximal effect)
Method in brief: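 Cell-based bla reporter, HEK293H background, PPARg-driven UAS. Pre-incubation 5 h, 37C, 5% CO2. Compound 17 h, 37C. Substrate 1 h RT; fluorescence.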

[5] = molecular target: Peroxisome proliferator-activated receptor gamma (Homo sapiens) (UniProt P37231); experiment: qHTS assay to identify small molecule antagonists of the peroxisome proliferator-activated receptor gamma (PPARg) signaling pathway (AID 743191; calls by dose curve; also: nearly all actives have a fitted effect of over 30% in size; also: potency is read from the fitted curve at half-maximal effect)
Method in brief: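 GeneBLAzer PPARg UAS-bla HEK293H cells carrying a UAS-driven beta-lactamase reporter were plated at 3000 cells/well, preincubated 5 h at 37C, then given compound for 17 h at 37C; LiveBLAzer B/G FRET substrate was read after 1 h at room temperature.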

[6] = qHTS assay to identify small molecule antagonists of the peroxisome proliferator-activated receptor gamma (PPARg) signaling pathway - cell viability counter screen (AID 743194); also: nearly all actives have a fitted effect of over 55% in size
Method in brief: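 PPARg-UAS-bla HEK293H cells were plated, rested 5 h at 37 C, then treated with compounds plus rosiglitazone (50 nM final) for 17 h at 37 C; viability was then read by CellTiter-Glo luminescence after 30 min at room temperature.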

[7] = qHTS assay for small molecule agonists of the antioxidant response element (ARE) signaling pathway (AID 743202; active = well fitted activation curve with a large enough effect in the signal ratio in the repeat runs, not every such curve was filed as active; the % refers to the signal ratio)
Method in brief: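 Steps: seed ARE-bla HepG2 cells (2,000/well); incubate 5 h at 37 C; add compounds by pin tool; incubate 16 h at 37 C; add FRET substrate; read fluorescence after 2 h at RT.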

[8] = qHTS assay for small molecule agonists of the antioxidant response element (ARE) signaling pathway - cell viability counter screen (AID 743203; calls by dose curve; also: nearly all actives have a fitted effect of over 55% in size)
Method in brief: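 Measured in the same wells as the beta-lactamase ARE reporter, this read-out is CellTiter-Glo luminescence from HepG2 ARE-bla cells given compounds for 16 hrs.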

[9] = qHTS assay for small molecule activators of the heat shock response signaling pathway - cell viability counter screen (AID 743209); also: nearly all actives have a fitted effect of over 50% in size
Method in brief: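 Same-well multiplex: after 2.5 h room-temperature incubation with LiveBLAzer B/G substrate and fluorescence reading, CellTiter-Glo reagent was added to HSE-bla HeLa cells that had received compound for 5 h at 37 C; luminescence read after 30 min.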

[10] = qHTS assay for small molecule activators of the heat shock response signaling pathway (AID 743210; active = well fitted activation curve with a large enough effect in the signal ratio in the repeat runs, with a control signal flat, not every such curve was filed as active; the % refers to the signal ratio;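 also: HeLa cells with beta-lactamase reporter driven by heat shock elements; series mostly up to about 63 µM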)
Method in brief: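 Activation of heat shock element-controlled beta-lactamase expression is measured in HeLa cells by LiveBLAzer FRET fluorescence, with compound exposure lasting 5 h at 37 C and substrate loading 2.5 h at room temperature.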

Chain of Aryl hydrocarbon receptor (Homo sapiens) (P35869 whole entry, looked up): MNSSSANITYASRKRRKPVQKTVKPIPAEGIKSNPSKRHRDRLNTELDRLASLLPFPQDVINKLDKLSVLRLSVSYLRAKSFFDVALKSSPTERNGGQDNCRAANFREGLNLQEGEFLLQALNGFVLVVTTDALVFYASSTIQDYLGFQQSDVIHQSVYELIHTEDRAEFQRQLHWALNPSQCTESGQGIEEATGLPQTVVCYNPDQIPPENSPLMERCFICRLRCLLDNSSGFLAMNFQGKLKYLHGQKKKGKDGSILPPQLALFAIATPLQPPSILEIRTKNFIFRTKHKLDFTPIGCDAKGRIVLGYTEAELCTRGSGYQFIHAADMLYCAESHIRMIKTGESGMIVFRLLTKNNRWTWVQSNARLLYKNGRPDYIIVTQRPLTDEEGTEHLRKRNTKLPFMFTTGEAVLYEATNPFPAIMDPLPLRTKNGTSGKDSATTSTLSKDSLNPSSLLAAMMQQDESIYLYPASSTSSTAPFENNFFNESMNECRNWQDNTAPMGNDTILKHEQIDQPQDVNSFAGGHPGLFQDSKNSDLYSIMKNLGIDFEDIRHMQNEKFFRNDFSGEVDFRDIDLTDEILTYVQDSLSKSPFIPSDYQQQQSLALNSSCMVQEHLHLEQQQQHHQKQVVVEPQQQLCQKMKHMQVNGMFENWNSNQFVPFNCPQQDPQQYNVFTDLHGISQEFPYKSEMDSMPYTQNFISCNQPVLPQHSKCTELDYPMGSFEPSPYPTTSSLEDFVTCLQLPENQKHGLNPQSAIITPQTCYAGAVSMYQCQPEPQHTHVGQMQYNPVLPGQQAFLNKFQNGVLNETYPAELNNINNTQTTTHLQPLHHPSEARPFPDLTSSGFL
Chain of Peroxisome proliferator-activated receptor gamma (Homo sapiens) (P37231 whole entry, looked up): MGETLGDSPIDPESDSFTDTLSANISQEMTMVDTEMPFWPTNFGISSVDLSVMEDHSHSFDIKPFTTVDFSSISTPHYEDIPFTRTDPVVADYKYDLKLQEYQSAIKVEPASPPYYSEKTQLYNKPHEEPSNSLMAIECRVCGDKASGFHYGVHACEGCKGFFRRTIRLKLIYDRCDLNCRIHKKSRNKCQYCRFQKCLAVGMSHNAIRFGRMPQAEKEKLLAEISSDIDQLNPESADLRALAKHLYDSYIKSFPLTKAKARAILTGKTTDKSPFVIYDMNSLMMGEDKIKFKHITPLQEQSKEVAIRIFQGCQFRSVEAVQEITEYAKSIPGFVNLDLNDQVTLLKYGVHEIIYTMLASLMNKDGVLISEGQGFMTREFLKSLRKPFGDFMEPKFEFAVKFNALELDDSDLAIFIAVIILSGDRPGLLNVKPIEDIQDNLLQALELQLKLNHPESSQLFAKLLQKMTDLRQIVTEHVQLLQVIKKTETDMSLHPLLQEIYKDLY

Compound | Potency [1] | Potency [2] | outcome [3] | Potency [4] | Potency [5] | Potency [6] | Potency [7] | Potency [8] | outcome [9] | Potency [10]
O=C1CCCCCCCCCCC(=O)OCCO1 | inactive | inactive | inactive | inactive | inactive | inactive | inactive | inactive | inactive | –
Cc1ncc(CO)c(CN)c1O | inactive | inactive | inactive | inactive | inactive | inactive | – | inactive | inactive | inactive
C[C@@H]1CN(c2c(F)c(F)c3c(=O)c(C(=O)O)cn(C4CC4)c3c2F)C[C@H](C)N1 | inactive | inactive | inactive | inactive | inactive | inactive | – | – | inactive | inactive
Cc1ccc([N+](=O)[O-])cc1Cl | inactive | inactive | inactive | inactive | inactive | inactive | inactive | inactive | inactive | –
CC(C)C(=O)OC/C=C/c1ccccc1 | inactive | inactive | inactive | inactive | inactive | inactive | inactive | inactive | – | inactive
CC(C)O | inactive | inactive | inactive | inactive | inactive | inactive | inactive | – | – | –
CC(C)(CO)[C@@H](O)C(=O)NCCC(=O)O | inactive | inactive | inactive | inactive | inactive | inactive | – | inactive | – | –
CN(C)CCOc1ccccc1Cc1ccccc1 | inactive | inactive | inactive | inactive | inactive | inactive | inactive | inactive | inactive | inactive
CC(C)c1ccccc1 | inactive | inactive | inactive | inactive | inactive | inactive | inactive | inactive | – | –
N#Cc1ccc(C(c2ccc(C#N)cc2)n2cncn2)cc1 | inactive | inactive | inactive | inactive | inactive | – | inactive | inactive | – | inactive
COc1cc2c(cc1N)oc1ccccc12 | inactive | 31.3 µM (active) | inactive | inactive | inactive | – | inactive | inactive | – | –
CCCCNCCCC | inactive | inactive | inactive | inactive | inactive | inactive | inactive | inactive | – | inactive
O=C1C=CC(=O)O1 | inactive | inactive | inactive | inactive | inactive | inactive | inactive | inactive | inactive | inactive
CN1CCN(c2c(F)cc3c(=O)c(C(=O)O)cn(CCF)c3c2F)CC1 | inactive | inactive | inactive | inactive | inactive | inactive | inactive | inactive | inactive | inactive
Cc1nnc(SCC2=C(C(=O)O)N3C(=O)[C@@H](NC(=O)Cn4cnnn4)[C@H]3SC2)s1 | inactive | inactive | inactive | inactive | inactive | inactive | – | inactive | inactive | –
COc1cc(Cl)ccc1Cl | inactive | inactive | inactive | inactive | inactive | inactive | inactive | – | inactive | inactive
O=S(=O)(O)C(F)(F)F | inactive | inactive | inactive | inactive | inactive | inactive | – | inactive | inactive | inactive
CC(C)S | inactive | inactive | inactive | inactive | inactive | inactive | – | inactive | inactive | inactive
CN(CC1(C)CCCO1)S(=O)(=O)c1ccc(Cl)c(S(N)(=O)=O)c1 (stereo not drawn) | inactive | inactive | inactive | inactive | inactive | inactive | inactive | inactive | inactive | inactive
CC(=O)OC1C2(C)CCC(C2)C1(C)C (stereo not drawn) | inactive | inactive | inactive | inactive | inactive | inactive | – | inactive | inactive | –
CCN(CC)C(=O)N(CC)CC | inactive | inactive | inactive | inactive | inactive | – | – | – | inactive | –
CC1=CC(=O)CC(C)(C)C1=O | inactive | inactive | inactive | inactive | inactive | inactive | – | inactive | inactive | inactive
COc1cc(N)c(Cl)cc1C(=O)NC1CCN(Cc2ccccc2)CC1 | inactive | inactive | inactive | inactive | inactive | inactive | inactive | inactive | inactive | inactive
C[C@@H]1CN(c2c(F)c(N)c3c(=O)c(C(=O)O)cn(C4CC4)c3c2F)C[C@H](C)N1 | inactive | inactive | inactive | inactive | inactive | inactive | inactive | inactive | inactive | –
COC(C)CCO (stereo not drawn) | inactive | inactive | inactive | inactive | inactive | inactive | inactive | inactive | inactive | inactive
CC(C)(C)c1cccc(O)c1 | inactive | inactive | inactive | inactive | inactive | inactive | inactive | inactive | – | –

Compound | Potency [1] | Potency [2] | outcome [3] | Potency [4] | Potency [5] | Potency [6] | Potency [7] | Potency [8] | outcome [9] | Potency [10]
CCCCCCCCOC(=O)CCCCCCCCC(=O)OCCCCCCCC | inactive | inactive | inactive | inactive | inactive | inactive | – | inactive | inactive | inactive
CCOC(=O)C1CC(=O)C(=C(O)C2CC2)C(=O)C1 (stereo not drawn) | inactive | inactive | inactive | inactive | inactive | inactive | inactive | inactive | inactive | inactive
CCCCCCCCCC#N | inactive | inactive | inactive | inactive | inactive | inactive | inactive | – | inactive | –
CCCCCCCCc1ccc(S(=O)(=O)O)cc1 | inactive | inactive | inactive | inactive | 43.3 µM (active) | inactive | – | inactive | – | inactive
C=CC1CO1 (stereo not drawn) | inactive | inactive | inactive | inactive | inactive | inactive | inactive | inactive | inactive | inactive
CCC(=O)O[C@]1(C(=O)SCF)[C@H](C)C[C@H]2[C@@H]3C[C@H](F)C4=CC(=O)C=C[C@]4(C)[C@@]3(F)[C@@H](O)C[C@@]21C | inactive | inactive | inactive | inactive | inactive | inactive | inactive | inactive | – | inactive
C[C@@H](N)C(=O)O | inactive | inactive | inactive | inactive | inactive | inactive | inactive | – | – | –
O=Cc1ccc(F)c(Br)c1 | inactive | inactive | inactive | inactive | inactive | inactive | inactive | inactive | inactive | –
CC1(C)C(=O)N(Cl)C(=O)N1Br | inactive | inactive | inactive | inactive | inactive | inactive | – | – | inactive | inactive
CC1=C(O)C(=O)OC1C (stereo not drawn) | inactive | inactive | inactive | inactive | inactive | inactive | inactive | inactive | inactive | inactive
CCCCC1CCC(=O)O1 (stereo not drawn) | inactive | inactive | inactive | inactive | inactive | inactive | inactive | inactive | – | inactive
Cc1c(C(=O)NCCO)[n+](=O)c2ccccc2n1[O-] | inactive | inactive | inactive | inactive | inactive | inactive | inactive | inactive | inactive | inactive
CC(C)=CCC[C@](C)(O)[C@@H]1CC=C(C)CC1 | inactive | inactive | inactive | inactive | – | inactive | – | inactive | – | –
O=c1[nH]cnc2c1ncn2[C@@H]1O[C@H](CO)[C@@H](O)[C@H]1O | inactive | inactive | inactive | inactive | – | inactive | inactive | inactive | inactive | inactive
O=C1CCCCC1C1CCCCC1 (stereo not drawn) | inactive | inactive | inactive | inactive | – | inactive | inactive | inactive | inactive | inactive
CCCNC(C)(C)COC(=O)c1ccccc1 | inactive | inactive | inactive | 0.338 µM (active) | – | inactive | inactive | inactive | inactive | inactive
C=Cc1ccccc1 | inactive | inactive | inactive | inactive | – | inactive | inactive | inactive | inactive | inactive
CCN(CC)CC1CCCCN1CC(=O)N1c2ccccc2C(=O)Nc2cccnc21 (stereo not drawn) | inactive | inactive | inactive | inactive | – | inactive | inactive | – | inactive | –
CCOC(=O)c1ccccc1O | inactive | inactive | inactive | inactive | – | inactive | – | inactive | inactive | inactive
C=CCCC=C | inactive | inactive | inactive | inactive | – | inactive | inactive | inactive | – | –
COc1ccc(S(=O)(=O)Nc2nnc(CC(C)C)s2)cc1 | inactive | inactive | inactive | inactive | – | inactive | inactive | inactive | – | inactive
O=C(O)[C@@H](O)[C@H](O)[C@H](O)[C@@H](O)C(=O)O | inactive | inactive | inactive | inactive | – | inactive | inactive | inactive | – | –
CC/C=C\CCOC(=O)CCCCC | inactive | inactive | inactive | inactive | – | inactive | – | inactive | inactive | inactive
CC1(C)S[C@@H]2[C@H](NC(=O)C(C(=O)O)c3ccccc3)C(=O)N2[C@H]1C(=O)O (stereo partly drawn) | inactive | inactive | inactive | inactive | – | inactive | – | inactive | inactive | –
CCOc1ccc(NC(N)=O)cc1 | inactive | inactive | inactive | inactive | – | inactive | inactive | – | inactive | inactive
O=C(O)[C@@H]1CSCN1 | inactive | inactive | inactive | inactive | – | inactive | inactive | inactive | inactive | inactive
